Results reported in the supplement of paper PMC12024529.

system: HEK293 WT BDD-FVIII-Gluc; assay: secreted FVIII-Gluc luciferase Z-score vs DMSO control; higher = more FVIII-Gluc secretion; settings: 5 µM
Protocol: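 Natural plant-compound library (480 compounds, ST catalogue IDs) screened on HEK293 cells stably expressing WT BDD-FVIII-Gaussia luciferase fusion at 5 µM. Secreted Gluc activity in the medium is given as a Z-score relative to DMSO controls.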

| SMILES | secreted FVIII-Gluc luciferase Z-score |
| --- | --- |
| COC(C)C(O)(C(=O)OC1=CCN2CC[C@H](O)[C@@H]12)C(C)C (some centres undefined) | -0.914 |
| CCN1C[C@@]2(COC)C3[C@@H](OC)[C@H]4C1[C@@]3(C1C[C@@]3(O)[C@H](OC(=O)c5ccccc5)C1[C@]4(OC(C)=O)[C@@H](O)[C@@H]3OC)[C@@H](OC)C[C@H]2O (some centres undefined) | -0.523 |
| C[C@@H]1O[C@@H](O[C@H]2C[C@@H](O)[C@]3(CO)[C@H]4[C@H](O)C[C@]5(C)[C@@H](C6=CC(=O)OC6)CC[C@]5(O)[C@@H]4CC[C@]3(O)C2)[C@H](O)[C@H](O)[C@H]1O | -3.87 |
| CCCCc1ccc(C(=O)O)nc1 | 0.032 |
| C[C@@H]1OC(=O)[C@H]2C[C@H]3CCCC[C@@H]3[C@@H](/C=C/[C@@H]3CCC[C@@H](C)N3C)[C@@H]12 | -0.126 |
| c1cc2c(cc1C1OCC3C(c4ccc5c(c4)OCO5)OCC13)OCO2 (centres undefined) | -0.0258 |
| CCN1C[C@]2(C)CC[C@H](O)[C@@]34C5C[C@@H]6[C@@H](OC)C[C@@](O)(C5[C@H]6O)[C@@H](CC23)C14 (some centres undefined) | 0.562 |
| CN[C@H]1CCc2cc(OC)c(OC)c(OC)c2-c2ccc(OC)c(=O)cc21 | -3.62 |
| COc1ccc2c(c1OC)CN1CCc3cc4c(cc3C1C2)OCO4 (centres undefined) | 0.658 |
| Cc1cc2c(C(C)C)c(O)c(O)c(C=O)c2c(O)c1-c1c(C)cc2c(C(C)C)c(O)c(O)c(C=O)c2c1O | 1.13 |
| CO[C@]12C[C@@H](COC(=O)c3cncc(Br)c3)CN(C)[C@@H]1Cc1cn(C)c3cccc2c13 | 0.94 |
| CC(C)C1(NC(=O)[C@@H]2C=C3c4cccc5[nH]cc(c45)C[C@H]3N(C)C2)O[C@@]2(O)[C@@H]3CCCN3C(=O)[C@H](Cc3ccccc3)N2C1=O (some centres undefined) | 1.35 |
| CCC12CCCN3CCC4(c5ccc(OC)c(O)c5N(C(C)=O)C4CC1)C32 (centres undefined) | 0.655 |
| COc1cc2c(cc1OC)C13CCN4CC5=CCOC6CC(=O)N2C1C6C5CC43 (centres undefined) | 0.159 |
| CCCN1C[C@H](CSC)C[C@@H]2c3cccc4[nH]cc(c34)C[C@H]21 | 0.385 |
| O=c1cccc2n1CC1CC2CN2CCCC[C@H]12 (some centres undefined) | 0.225 |
| CCC1(O)C(=O)OCc2c1cc1n(c2=O)Cc2cc3ccccc3nc2-1 (centres undefined) | -3.23 |

| SMILES | secreted FVIII-Gluc luciferase Z-score |
| --- | --- |
| COc1cc2c(cc1OC)-c1c(OC)c(OC)c(CO)c3c1C(C2)N(C)CC3 (centres undefined) | -0.0378 |
| C=C[C@H]1CN2CCC1C[C@@H]2[C@@H](O)c1ccnc2ccccc12 (some centres undefined) | -0.283 |
| O=CN1CCCCC1C1CC[C@H]2CCCCN2C1 (some centres undefined) | 0.233 |
| C[C@]12CC[C@H](O)C[C@@H]1CC[C@@H]1[C@@H]2CC[C@]2(C)C(=O)CC[C@@H]12 | 0.049 |
| COC1=CC2C3Cc4ccc(OC)c(O)c4C2(CCN3C)CC1=O (centres undefined) | -0.0187 |
| COc1cc2c(cc1O)-c1c(O)c(OC)cc3c1[C@H](C2)N(C)CC3 | 0.6 |
| COc1cc2c(c(OC)c1OC)-c1ccc(O)c(=O)cc1[C@@H](NC(C)=O)CC2 | 0.222 |
| C[C@]12CC[C@H](O)CC1=CC[C@@H]1[C@@H]2CC[C@]2(C)C(=O)CC[C@@H]12 | 1.29 |
| COc1cc2c(cc1O)CC1c3c(cc(O)c(OC)c3-2)CCN1C (centres undefined) | -0.91 |
| C/C=C1/C[C@@H](C)[C@](O)(CO)C(=O)OCC2=CCN3CC[C@@H](OC1=O)[C@@H]23 | -1.37 |
| COc1ccc2c(c1OC)C(=O)O[C@@H]2[C@H]1c2cc3c(cc2CCN1C)OCO3 | 1.04 |
| CN1CC[C@@]2(C)c3cc(O)ccc3N(C)[C@@H]12 | -0.624 |
| CC(C)[C@H]1C(=O)N2CCC[C@H]2[C@]2(O)OC(NC(=O)[C@@H]3C=C4c5cccc6[nH]cc(c56)C[C@H]4N(C)C3)(C(C)C)C(=O)N12 (some centres undefined) | 0.939 |
| CN1CCc2cc3c(cc2[C@H]1[C@H]1OC(=O)c2c1ccc1c2OCO1)OCO3 | 0.159 |
| C=C(C)[C@H]1Cc2c(ccc3c2O[C@@H]2COc4cc(OC)c(OC)cc4[C@@H]2C3=O)O1 | -5.82 |
| CC1=CC(=O)C2=C(C)C[C@H](O)[C@H]3[C@H](C)C(=O)O[C@@H]3C12 (some centres undefined) | -0.726 |
| C[C@H]1CCC/C=C/C2C[C@H](O)C[C@H]2[C@H](O)/C=C/C(=O)O1 (some centres undefined) | -4.99 |
